# From the supplement of paper PMC11006884
# Targets with a hit are over-represented here; the source holds about 6,500 in all. About 2% of all pairs of compound and target were hits. A number with no mark means an inactive call.
# Compound: COC(=O)C#Cc1ccccc1 [methyl 3-phenylpropiolate]
# Assay: log2 ratio of iodoacetamide-alkyne labeling of the cysteine site, DMSO over compound (competition); higher = stronger covalent engagement of the cysteine by the compound, active = 1 or more
# Conditions: 500 µM; treatment time 1 h; system: HEK293T cell lysate
# In short: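 After 1 h at ambient temperature with vehicle or electrophile (500 µM), HEK293T lysate (2 mg/mL) was labelled for 1 h with iodoacetamide alkyne and clicked to sCIP-TMT reagents. Pooled samples were trypsin-digested overnight at 37 °C, streptavidin-enriched, acid-eluted and analysed by Orbitrap Eclipse LC-MS/MS with FAIMS, then quantified in FragPipe over three replicates with duplicate channels. A cysteine's log2 competition ratio is its mean control-channel over mean compound-channel reporter intensity. Cysteines quantified in only one replicate were not included.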
# UniProt P11586, sequence (P11586 whole entry, looked up): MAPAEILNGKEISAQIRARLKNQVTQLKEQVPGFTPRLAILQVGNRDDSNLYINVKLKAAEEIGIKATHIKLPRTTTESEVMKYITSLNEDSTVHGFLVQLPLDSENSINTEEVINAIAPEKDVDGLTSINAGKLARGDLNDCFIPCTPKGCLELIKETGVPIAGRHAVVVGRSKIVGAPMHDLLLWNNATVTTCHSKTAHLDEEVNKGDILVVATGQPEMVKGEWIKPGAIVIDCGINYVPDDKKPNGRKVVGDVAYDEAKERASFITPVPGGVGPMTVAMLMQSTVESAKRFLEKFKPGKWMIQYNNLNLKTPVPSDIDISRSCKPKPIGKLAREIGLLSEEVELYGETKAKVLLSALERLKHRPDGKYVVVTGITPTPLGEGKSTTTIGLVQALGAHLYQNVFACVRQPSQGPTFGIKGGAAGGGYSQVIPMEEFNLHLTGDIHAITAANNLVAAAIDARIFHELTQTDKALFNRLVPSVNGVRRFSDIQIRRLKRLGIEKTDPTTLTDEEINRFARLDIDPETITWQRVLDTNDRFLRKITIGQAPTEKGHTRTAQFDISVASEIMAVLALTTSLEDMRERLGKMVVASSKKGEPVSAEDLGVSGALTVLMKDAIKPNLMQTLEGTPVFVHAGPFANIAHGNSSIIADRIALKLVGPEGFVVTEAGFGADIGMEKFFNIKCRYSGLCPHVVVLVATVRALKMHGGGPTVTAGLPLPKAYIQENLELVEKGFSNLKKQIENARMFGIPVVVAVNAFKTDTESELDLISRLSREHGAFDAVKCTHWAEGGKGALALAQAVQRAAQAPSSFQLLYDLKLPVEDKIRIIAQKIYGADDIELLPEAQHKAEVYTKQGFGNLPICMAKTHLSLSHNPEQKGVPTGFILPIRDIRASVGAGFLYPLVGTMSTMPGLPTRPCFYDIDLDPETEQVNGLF
# UniProt O95336, sequence (O95336 whole entry, looked up): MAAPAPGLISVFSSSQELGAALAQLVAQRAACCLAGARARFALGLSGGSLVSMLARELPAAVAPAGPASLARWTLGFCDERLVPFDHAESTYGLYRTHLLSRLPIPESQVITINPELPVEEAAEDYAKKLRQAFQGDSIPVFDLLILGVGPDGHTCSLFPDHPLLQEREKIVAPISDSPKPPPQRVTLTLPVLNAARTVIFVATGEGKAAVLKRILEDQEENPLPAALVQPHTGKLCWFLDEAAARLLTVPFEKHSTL
# UniProt P50395, sequence (P50395 whole entry): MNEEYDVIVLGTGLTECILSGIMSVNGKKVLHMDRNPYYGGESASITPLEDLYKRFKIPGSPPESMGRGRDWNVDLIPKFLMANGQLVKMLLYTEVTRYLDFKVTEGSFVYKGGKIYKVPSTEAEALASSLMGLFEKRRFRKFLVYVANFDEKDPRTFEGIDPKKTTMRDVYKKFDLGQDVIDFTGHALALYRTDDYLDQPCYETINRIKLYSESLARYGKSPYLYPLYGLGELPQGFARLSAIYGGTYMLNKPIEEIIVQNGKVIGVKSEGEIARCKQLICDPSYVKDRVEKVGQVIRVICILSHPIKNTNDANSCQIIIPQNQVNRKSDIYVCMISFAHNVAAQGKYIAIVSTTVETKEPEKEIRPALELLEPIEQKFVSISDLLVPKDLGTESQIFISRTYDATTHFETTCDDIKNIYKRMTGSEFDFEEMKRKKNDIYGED
# UniProt P18754, sequence (P18754 whole entry, looked up): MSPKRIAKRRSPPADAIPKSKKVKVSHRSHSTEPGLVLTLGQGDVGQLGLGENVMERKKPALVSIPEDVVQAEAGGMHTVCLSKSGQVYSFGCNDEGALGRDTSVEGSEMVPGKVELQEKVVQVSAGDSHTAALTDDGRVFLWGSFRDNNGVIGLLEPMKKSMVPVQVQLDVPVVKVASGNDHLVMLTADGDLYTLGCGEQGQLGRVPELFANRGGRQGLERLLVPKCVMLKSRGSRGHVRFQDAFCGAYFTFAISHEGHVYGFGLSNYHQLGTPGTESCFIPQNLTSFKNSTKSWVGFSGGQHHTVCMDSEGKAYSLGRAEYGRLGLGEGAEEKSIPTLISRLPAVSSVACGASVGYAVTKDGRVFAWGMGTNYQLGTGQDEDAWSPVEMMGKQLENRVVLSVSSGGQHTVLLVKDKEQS
# UniProt P38432, sequence (P38432 whole entry, looked up): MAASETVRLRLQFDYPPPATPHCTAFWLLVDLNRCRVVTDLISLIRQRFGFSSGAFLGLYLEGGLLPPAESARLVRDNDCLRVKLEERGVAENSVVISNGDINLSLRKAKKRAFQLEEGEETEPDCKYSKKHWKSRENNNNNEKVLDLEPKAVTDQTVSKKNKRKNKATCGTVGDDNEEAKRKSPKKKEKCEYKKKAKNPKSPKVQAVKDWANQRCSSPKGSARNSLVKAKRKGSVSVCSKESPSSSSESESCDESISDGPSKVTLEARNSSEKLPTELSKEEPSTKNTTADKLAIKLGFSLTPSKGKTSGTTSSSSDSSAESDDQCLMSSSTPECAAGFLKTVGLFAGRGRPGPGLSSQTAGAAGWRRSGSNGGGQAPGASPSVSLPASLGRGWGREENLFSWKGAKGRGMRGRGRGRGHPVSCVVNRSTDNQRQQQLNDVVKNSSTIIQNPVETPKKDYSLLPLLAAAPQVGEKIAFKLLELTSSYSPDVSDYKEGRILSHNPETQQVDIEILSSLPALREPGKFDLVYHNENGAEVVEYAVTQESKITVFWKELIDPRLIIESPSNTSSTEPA
# UniProt P51970, sequence (P51970 whole entry): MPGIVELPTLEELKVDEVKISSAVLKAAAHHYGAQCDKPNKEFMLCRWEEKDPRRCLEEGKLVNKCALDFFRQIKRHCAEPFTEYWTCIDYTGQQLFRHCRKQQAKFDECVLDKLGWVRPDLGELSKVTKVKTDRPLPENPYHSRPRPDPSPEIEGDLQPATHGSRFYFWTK
# UniProt P49589, sequence (P49589 whole entry): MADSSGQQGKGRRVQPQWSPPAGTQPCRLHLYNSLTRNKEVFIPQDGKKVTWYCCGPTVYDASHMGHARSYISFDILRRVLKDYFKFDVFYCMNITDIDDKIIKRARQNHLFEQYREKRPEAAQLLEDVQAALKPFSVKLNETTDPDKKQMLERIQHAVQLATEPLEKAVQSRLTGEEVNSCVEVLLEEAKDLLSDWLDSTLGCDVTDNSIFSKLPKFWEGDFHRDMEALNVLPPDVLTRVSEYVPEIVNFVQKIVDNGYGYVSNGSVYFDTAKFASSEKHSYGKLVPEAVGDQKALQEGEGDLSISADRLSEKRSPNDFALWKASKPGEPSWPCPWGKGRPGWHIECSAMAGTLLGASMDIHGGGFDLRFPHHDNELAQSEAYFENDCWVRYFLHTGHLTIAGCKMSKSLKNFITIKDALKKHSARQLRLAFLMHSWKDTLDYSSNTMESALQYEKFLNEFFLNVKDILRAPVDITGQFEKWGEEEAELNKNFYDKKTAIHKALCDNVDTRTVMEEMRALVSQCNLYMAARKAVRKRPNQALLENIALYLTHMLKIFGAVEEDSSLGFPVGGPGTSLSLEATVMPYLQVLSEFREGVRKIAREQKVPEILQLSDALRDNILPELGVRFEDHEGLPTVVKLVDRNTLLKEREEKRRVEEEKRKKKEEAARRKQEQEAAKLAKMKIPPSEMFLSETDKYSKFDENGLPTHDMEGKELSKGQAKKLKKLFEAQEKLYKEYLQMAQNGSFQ
# UniProt P09651, sequence (P09651 whole entry, looked up): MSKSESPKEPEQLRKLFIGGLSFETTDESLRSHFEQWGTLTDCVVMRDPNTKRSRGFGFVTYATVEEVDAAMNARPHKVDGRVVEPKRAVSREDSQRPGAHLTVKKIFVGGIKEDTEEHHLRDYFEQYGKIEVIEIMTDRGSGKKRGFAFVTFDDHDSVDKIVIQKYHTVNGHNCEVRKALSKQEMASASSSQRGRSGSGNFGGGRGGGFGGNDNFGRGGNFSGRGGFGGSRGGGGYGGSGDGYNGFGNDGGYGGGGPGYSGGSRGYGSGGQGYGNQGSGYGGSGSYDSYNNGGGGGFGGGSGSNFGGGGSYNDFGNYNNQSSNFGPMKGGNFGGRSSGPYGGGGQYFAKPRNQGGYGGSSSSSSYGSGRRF
# UniProt P11216, sequence (P11216 whole entry, looked up): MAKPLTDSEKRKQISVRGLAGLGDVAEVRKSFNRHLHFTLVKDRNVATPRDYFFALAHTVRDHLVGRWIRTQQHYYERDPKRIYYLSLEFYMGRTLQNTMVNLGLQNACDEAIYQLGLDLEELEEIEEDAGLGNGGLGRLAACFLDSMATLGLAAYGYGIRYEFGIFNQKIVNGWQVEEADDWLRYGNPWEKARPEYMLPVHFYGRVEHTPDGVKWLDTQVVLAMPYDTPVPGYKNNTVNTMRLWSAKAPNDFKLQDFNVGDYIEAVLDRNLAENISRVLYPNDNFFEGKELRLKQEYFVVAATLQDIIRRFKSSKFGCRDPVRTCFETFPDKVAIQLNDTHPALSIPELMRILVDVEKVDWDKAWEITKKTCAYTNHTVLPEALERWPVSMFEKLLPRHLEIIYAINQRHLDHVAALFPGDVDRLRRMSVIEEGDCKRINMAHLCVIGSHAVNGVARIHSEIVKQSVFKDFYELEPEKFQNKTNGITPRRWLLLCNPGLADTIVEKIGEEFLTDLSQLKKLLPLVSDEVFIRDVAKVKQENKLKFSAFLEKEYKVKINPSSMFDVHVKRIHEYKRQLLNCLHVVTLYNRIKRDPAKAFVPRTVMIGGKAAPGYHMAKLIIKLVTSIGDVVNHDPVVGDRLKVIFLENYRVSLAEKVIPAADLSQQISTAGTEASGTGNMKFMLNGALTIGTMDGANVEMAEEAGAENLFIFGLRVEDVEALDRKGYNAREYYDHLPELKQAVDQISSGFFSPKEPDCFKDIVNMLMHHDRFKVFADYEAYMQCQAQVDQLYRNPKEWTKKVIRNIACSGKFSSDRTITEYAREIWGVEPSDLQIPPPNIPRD
row,Target,log2 ratio of iodoacetamide-alkyne labeling
1,RPL17 C144 (UniProt P18621),0.131
2,MTHFD1 C691 (UniProt P11586),0.242
3,TCEA1 C271 (UniProt P23193),-0.116
4,GDI2 C202 (UniProt P50395),-0.0158
5,UniProt P26639_C343,0.143
6,NDUFA8 C110 (UniProt P51970),1.12 (active)
7,HNRNPA1 C175 (UniProt P09651),-0.128
8,COIL C126 (UniProt P38432),0.729
9,LTA4H C8 (UniProt P09960),0.273
10,PGLS C32 (UniProt O95336),0.724
11,CARS C27 (UniProt P49589),0.454
12,LRPPRC C863 (UniProt P42704),-0.00586
13,RCC1 C93 (UniProt P18754),0.14
14,PYGB C326 (UniProt P11216),0.332
15,RANBP2 C3071 (UniProt P49792),0.0882
